Out of some 370,000 compounds screened, about 3,700 (1%) were called active. This is one part of a sample in which actives are shown more often than they occur.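 The calls were made as follows: active = activation above the mean over all tested compounds plus 3 SD (cut at about 0.9% in these data); inactive = the rest.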
System: Nuclear hormone receptor DAF-12 (Strongyloides stercoralis)
Test: S. stercoralis DAF-12 nuclear receptor activators, primary screen, cell-based, luminescence, HEK293, GRIP1 co-expression, lit1-tk-luc (AID 652126);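 also: 0% = DMSO-only wells and 100% = 3 µM delta7-dafachronic acid wells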
Conditions: HEK293 ssDAF-12/GRIP1 lit1-tk-luc reporter, at 6.8 µM, active compounds read high, % of 3 µM dafachronic acid response

activation, active:
FC(F)(F)c1ccc2c3n(nc2c1)CCN=C3c1ccc(Cl)cc1 1.01%
Cn1c(-c2ccco2)nc2cc3ccccc3cc21 1.86%
O=C(O)c1cccc(N=NN2CCCCCC2)c1 1.23%
NS(=O)(=O)c1ccccc1NC(=O)c1c(O)c2ccccc2[nH]c1=O 1.94%
Fc1ccc2nc(-c3ccccc3)nc(SCc3nnc(-c4ccccc4)o3)c2c1 1.48%
Cc1cc(N)n2nc(-c3ccc(C(C)(C)C)cc3)cc2n1 2.97%
Cc1csc(SCC(=O)Nc2sccc2C#N)n1 0.96%
CSCCNC(=O)c1ccc2nc(Cc3ccccc3F)oc2c1 1.4%
COc1ccccc1OCc1nc2ccccc2s1 2.57%
Cc1cccc(Nc2nc(-c3ccccc3)cs2)n1 2.9%
COc1ccc(C=C(C#N)C#N)c(CSc2ccccn2)c1 2.1%
CC(NC(=O)c1ccccc1C(=O)O)c1ccc(-n2ccnc2)cc1 (stereo not drawn) 0.93%
NC(=O)c1c(NC(=O)c2ccccc2)sc2c1CCCC2 2.15%
Oc1cccc2ccc(/C=C/c3ccc(Br)s3)nc12 1.49%
COc1ccccc1-c1nnc(NC(=O)c2cccc(N3C(=O)CCC3=O)c2)o1 1.57%
COc1ccc(Nc2ccc3ccccc3c2)cc1 2.46%

activation, inactive:
Cc1cc(Br)cn2c(Cc3ccccc3C(F)(F)F)c(C3CCCCC3)nc12 -0.29%
COc1ccc(N(CC(=O)N/N=C/c2cccs2)S(=O)(=O)c2ccc(OC)c(OC)c2)cc1 -1.66%
COc1ccc(C(=O)OCCN(C)C2CN(Cc3cn(Cc4cccc(C)c4)nn3)S(=O)(=O)C2)cc1OC (stereo not drawn) -0.78%
COC(=O)C[C@@H]1C=C[C@@H](NS(=O)(=O)c2cccc(OC)c2)[C@@H](CO)O1 -0.52%
COc1ccc(NC(=S)N2N=CCC2c2ccccc2)cc1 (stereo not drawn) 0.28%
c1coc(CCNc2ncnc3ccc(-c4ccc5c(c4)OCO5)cc23)c1 -0.09%
CCC(NC(=O)c1cc(COc2ccc(F)c(F)c2)on1)c1ccncc1 (stereo not drawn) -0.62%
COc1ccc(N2CCN(CCNS(=O)(=O)c3ccc(Cl)s3)CC2)cc1 -0.86%
Nn1c(SCC(=O)Nc2nccs2)nncc1=O -2.06%
O=S(=O)(c1ccccc1)N1CCC(c2nc3ccccc3o2)CC1 -1.57%
COc1ccc(CCNC(=O)CSc2nc3c([nH]2)c(=O)n(C)c(=O)n3C)cc1 -1.12%
O=C1NC(Nc2nc3ccccc3s2)(C(F)(F)F)C(=O)N1C1CCCCC1 (stereo not drawn) -1.03%
COC(=O)C1CN(Cc2ccc(F)cc2)CCS(=O)(=O)N1Cc1ccc(Cl)cc1 (stereo not drawn) -1.29%
COc1cccc(NC(=O)CC2C(=O)NCCN2C(=S)Nc2ccc(F)cc2)c1 (stereo not drawn) -1.35%
Cc1ccc(C)c(NC(=O)CCS(=O)(=O)c2ccccc2)c1 -0.72%
COc1ccc(S(=O)(=O)N2CCOCC2)cc1C(=O)NC1CCCCC1 -1.6%
COc1ccc(-n2c(SCC(=O)Nc3ccc(C)c(Cl)c3)nc3ccccc3c2=O)cc1 -2.01%
CCc1cc(C(c2ccccc2OC)N2CCOCC2)c(NC(=O)c2ccccc2)s1 (stereo not drawn) -1.1%
COC(=O)c1cc(S(=O)(=O)N2CCN(c3ccccc3C)CC2)cn1C -1.46%
CCC[C@H]1C(=O)CC[C@@]23CCCN2C(=O)CCC[C@@H]13 -0.75%
Nc1nc(Nc2ccccc2F)nc(NC2CCCCC2)c1[N+](=O)[O-] -0.48%
COc1ccc(/C=C/c2c(-c3cccc(C)c3)oc3ccc(-c4ccc5c(c4)OCO5)cc23)cc1 -1.12%
Cn1c(SCC(=O)c2cccs2)nnc1-c1ccco1 -0.1%
COC(=O)[C@]12C[C@H](CC(=O)NCc3cccc4ccccc34)C(=O)N(CCc3ccc(OC)c(OC)c3)C1=C[C@H](C1CCCC1)O[C@@H]2C -0.95%
COC(=O)[C@]12C[C@H](CC(=O)N3CCOCC3)C(=O)N(Cc3ccc(Cl)cc3Cl)C1=C[C@H](C(C)C)O[C@@H]2C1CC1 -0.42%
CSc1ccc(C=Nn2c(-c3ccc(F)cc3)n[nH]c2=S)cc1 -1.67%
CCC(=O)Nc1ccc2c(c1)C(=O)N(C)[C@@H]1CC[C@@H](CC(=O)NCCc3ccccc3)O[C@H]1CO2 -0.55%
CNc1ccc([N+](=O)[O-])cc1C(=O)O -1.81%
O=c1c2cc([N+](=O)[O-])ccc2nc2n1CCC2 -0.82%
COC(=O)c1ccc(-n2cnc3ccccc32)nc1 -0.78%
O=C(CN1C(=O)NC2(CCCCC2)C1=O)NCCC1=CCCCC1 -1.49%
COc1ccc(C#CCNCc2ccc(OC)cc2OC)cc1 -1.38%
Cc1ccc(S(=O)(=O)N2[C@@H](c3ccccc3F)C(C(=O)O)=CC[C@H]2c2ccc(Cl)cc2)cc1 -1.05%
NC1=NN(c2cccc(C(=O)O)c2)C(=O)C1 0.3%
Cc1c[nH]c2cccc(-c3ccc(Cl)cc3)c12 -0.3%
CC(C)(C)OC(=O)NCCc1ccccc1/C=C/S(=O)(=O)NCc1ccc(F)cc1 -0.76%
CCc1ccc2[nH]c(=O)c(Cc3ccccc3)c(O)c2c1 -1.02%
COc1cccc(-c2cc3nc(NCCOc4ccccc4Cl)n(C)c(=O)c3s2)c1 -1.7%
COC(=O)[C@@]12CCCCC3=C1N(CCC3)C(=O)[C@H]2CC(=O)NCc1cccc2ccccc12 -0.9%
CCOC(=O)c1c(CC(C)C)csc1/N=C/C1=C(O)CCCC1=O -1.42%
COc1cccc(C(O)Cc2nc3ccccc3n2C)c1OC (stereo not drawn) -1.62%
COC(=O)c1c(NC(=O)COC(=O)[C@@H](NS(=O)(=O)c2ccccc2)C(C)C)sc2c1CCC2 -1.44%
Cc1cccc(-n2cnc(C(=O)NNC(=S)Nc3ccccc3)c2)n1 -1.77%
O=C(Nc1ccc2ccccc2c1)Nc1ccc2snnc2c1 -0.89%
NNc1nc2c(Cl)cccc2s1 -0.81%
CCC(CO)Nc1cccc2c1S(=O)(=O)N(Cc1cn(Cc3ccccc3C(F)(F)F)nn1)Cc1ccccc1O2 (stereo not drawn) -1.78%
COc1cc(NC(=O)C2CCCN(S(=O)(=O)c3ccc(C(C)(C)C)cc3)C2)cc(OC)c1 (stereo not drawn) -0.79%
Cc1ccc(NC(=O)CSc2nnc(COc3ccccc3C)o2)cc1 -1.56%
O=C(CSc1nc2sc3c(c2c(=O)n1-c1ccccc1)CCCC3)NN=Cc1ccc(OCc2ccccc2)cc1 -0.96%
C=CCNc1nc(Nc2ccc(Cl)cc2)nc(OC)n1 -0.26%
Cc1cc(NC(=O)Nc2ccccc2[N+](=O)[O-])no1 0.25%
O=C(O)c1ccc([N+](=O)[O-])cc1Sc1ccsc1 -1.44%
CC(NC(=O)COC(=O)c1ccc2ccccc2n1)c1ccccc1 (stereo not drawn) -0.49%
Oc1ccc(/C=C/c2c(F)cccc2F)c2cccnc12 -1.91%
COc1cccc(C(=O)NNS(=O)(=O)c2ccc(F)cc2)c1 -1.09%
COC1=C[C@H](C(=O)NCCNC(C)=O)[C@H](C)[C@@H](c2ccccc2)CC1=O -1.26%
CC12CCC(C(=O)N3CCN(c4ncccn4)CC3)(c3nc4ccccc4nc31)C2(C)C (stereo not drawn) -1.52%
CCOC(=O)c1nc(-c2ccc3c(c2)OCO3)[nH]c1C -1.3%
CCC(c1ccc(NC(=O)OC(C)(C)C)cc1)c1cc(OC)cc(OC)c1 (stereo not drawn) -1.95%
C#CCN([C@H](C(=O)OC)C(C)CC)S(=O)(=O)c1ccccc1Br (stereo partly drawn) -1.85%
COC(=O)CC1CCc2cc(C)cc(C(CC(C)C)NC(=O)[C@H](CC(C)C)NC(=O)OCc3ccccc3)c2O1 (stereo partly drawn) -1.68%
COC(=O)[C@]12C[C@H](CC(=O)NCC34CC5CC(CC(C5)C3)C4)C(=O)N(Cc3ccc(Cl)cc3Cl)C1=C[C@H](COCc1ccccc1)O[C@@H]2C -0.9%
Brc1ccc(C2CC(c3ccccc3)=Nc3ccccc3N2)cc1 (stereo not drawn) 0.69%
CCCCC(=O)N[C@@H]1CC[C@@]23CCCN2C(=O)CCC[C@H]3[C@H]1C -1.42%
COc1ccc([C@H]2OC(=O)C[C@H]2C(=O)N2CCN(c3ccccc3F)CC2)cc1OC -0.67%
Cc1ccccc1CS(=O)(=O)Cc1ccc(C(=O)Nc2ccc(Cl)cc2)o1 -2.4%
CC(c1nnc(SCC(=O)Nc2sccc2C#N)n1-c1ccc(Cl)cc1)N(C)C (stereo not drawn) -0.72%
C=C(C)C#CC(Cc1ccccc1)N(CC1CC1)/C(N)=N/C(=O)OCc1ccccc1 (stereo not drawn) -1.98%
COc1ccccc1C1=Nc2cccc3cccc(c23)N1 -1.81%
NCC(=O)c1cccc2ccc[n+]([O-])c12 -0.72%
COc1ccc(-n2c(SCC(=O)Nc3ccc4c(c3)OCCO4)nnc2-c2ccc(Cl)cc2)cc1 -1.63%
COC(=O)C(C)Oc1ccc2c(-c3cccc([N+](=O)[O-])c3)cc(=O)oc2c1 (stereo not drawn) -1.35%

Reference: PubChem BioAssay AID652126 (The Scripps Research Institute Molecular Screening Center, 2013)
